Screens (PubChem BioAssay)
This is a sample that favours compounds with a hit; in the whole collection about 3.7% have one here.
BoNT A protease = BoNT A light chain protease inhibition; inhibition, % at 10 µM; multiplex microsphere protease substrate cleavage, flow cytometry; 0.17% of 360,000 active; AID 588499
BoNT F protease = BoNT F light chain protease inhibition; AID 588497; Multiplex microsphere protease cleavage assay, flow cytometry; inhibition, % at 10 µM; 0.22% of 360,000 active; in the data active means inhibition above about 35%, passing the limit was not always enough; inconclusive means no clear call, values can overlap the other calls
Anthrax LF inh2 = inhibitors of Bacillus anthracis lethal factor protease. 0.12% of 360,000 active. multiplex microsphere protease cleavage assay, LF. inhibition, % at 10 µM
Autofluor counter = compound fluorescence in toxin protease inhibitor counterscreen | compound autofluorescence counterscreen, microsphere flow cytometry; stronger effect = higher value | fluorescence intensity (test concentration not listed) | 3.1% of 360,000 active | AID 624483; in the data active means fluorescence intensity above about 16000; inconclusive means no clear call, values can overlap the other calls
MazEF act = increases E. coli MazEF RNase cleavage of RNA | 0.32% of 350,000 active | FAM/BHQ RNA-DNA oligo cleavage fluorescence, 5 h | P0AE70 | AID 504720 | activation, % at 20 µM; in the data active means activation above about 50%
Target sequence (P0AE70 whole entry, looked up): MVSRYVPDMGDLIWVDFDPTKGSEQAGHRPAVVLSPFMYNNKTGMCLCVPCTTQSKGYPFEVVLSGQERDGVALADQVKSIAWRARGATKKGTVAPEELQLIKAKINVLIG
A number is an active result; n = inactive; u = inconclusive; x = not tested or not shown. Unless noted, no stated cut-off is given here; in the data, active means inhibition above about 30%; inconclusive means no clear call, values can overlap the other calls; inactive means below that.

SMILES	BoNT A protease	BoNT F protease	Anthrax LF inh2	Autofluor counter	MazEF act
Nc1[nH]c(C(=O)c2ccccc2)c(-c2ccc(Cl)cc2)c1C(=O)NCc1ccccc1	n	n	n	n	x
COC(=O)CCCn1cc(CN2CC(N3CCN(Cc4cccc(C)c4)CC3)CS2(=O)=O)nn1 (stereo unspecified)	n	n	n	n	x
COc1ccc(N2CCN(C(=O)CCCCCn3c(=S)[nH]c4ccc(N5CCOCC5)cc4c3=O)CC2)cc1	n	n	n	n	n
CN1CCN(S(=O)(=O)c2cccc(C(=O)N(C)CC(=O)Nc3ccc(Cl)c(Cl)c3)c2)CC1	n	n	n	n	n
Cc1cccc2[nH]c3c(N4CCN(C(=O)c5ccco5)CC4)ncnc3c12	n	n	n	24618	n
O=c1cc(N2CCc3ccccc3C2)[nH]c(=O)n1-c1ccccc1Cl	n	n	n	n	n
C[C@H](O)CNC(=O)c1[nH]cnc1C(=O)Nc1ccc(CNC(=O)OC(C)(C)C)cc1	n	n	n	n	n
COc1ccc(/C=C/C(=O)NC(=S)N2CCN(C)CC2)cc1	n	n	n	n	50.8
COc1ccccc1-n1cc(C(=O)NCC(=O)N2CCN(c3ccccc3)CC2)c2ccccc2c1=O	n	n	n	24097	n
COc1ccc(C(=O)NNC(=O)CSc2nnc(-c3ccc(O)cc3)n2C)cc1	n	n	n	n	n
Brc1ccc(-c2nc(-c3ccccc3)no2)o1	n	n	n	22544	n
N=Cc1c(O)n(-c2cccc(Cl)c2)c(=O)[nH]c1=O	n	n	n	23754	n
CCCCNC(=O)C1(C)CCCCN1C(=O)c1ccc2ccccc2n1 (stereo unspecified)	n	n	n	n	x
COCCCNC(=O)C(C#N)c1nc2ccccc2nc1N1CCCC1 (stereo unspecified)	n	n	u	u	739
O=C(NCCc1ccccn1)C1CC(=O)N(Cc2ccccc2Cl)C1 (stereo unspecified)	u	n	n	19830	n
Cc1ccc(C(C)(O)CS(=O)(=O)Cc2ccccc2)cc1 (stereo unspecified)	n	n	n	n	n
O=C(CCn1c(=O)c2sccc2n(CC(=O)NCc2ccco2)c1=O)NCc1ccccc1	n	n	n	24369	n
COc1ccc(OCC(=O)OCCN2C(=O)c3ccccc3C2=O)cc1	n	n	n	20429	n
COc1ccccc1NC(=O)Nc1c(C)n(C)n(-c2ccccc2)c1=O	u	n	n	21129	n
CCCCC1CCC(C(=O)N(CC(C)C)c2c(N)n(Cc3ccccc3)c(=O)[nH]c2=O)CC1 (stereo unspecified)	x	x	x	x	n
Cc1ccc(S(=O)(=O)Nc2cc(-c3nn(C)c(=O)c4ccccc34)ccc2N2CCOCC2)cc1	u	n	n	22492	n
Cc1ccc(S(=O)(=O)N2CCCCC2C(=O)NCc2ccco2)cc1 (stereo unspecified)	n	n	n	n	n
CCN(C(=O)c1cccnc1)c1ccccc1	n	n	n	n	n
CC(C)Cc1nnc(NC(=O)c2ccc3c(c2)OCCO3)s1	x	x	x	x	n
CCOC(=O)N1CCN(C(=O)CN(Cc2ccc(Cl)cc2)S(=O)(=O)c2ccccc2)CC1	n	n	n	24155	n
SMILES	BoNT A protease	BoNT F protease	Anthrax LF inh2	Autofluor counter	MazEF act
Cc1nn(CCc2n[nH]c(=S)n2C)c(C)c1Br	n	n	n	n	n
Cc1ccc(S(=O)(=O)CC(C)N2CCOCC2)c(S(=O)(=O)CC(C)N2CCOCC2)c1 (stereo unspecified)	n	n	n	23181	n
CCC(NC(=O)C(C)NC)C(=O)N1CCCC1C(=O)NC1CCCc2ccccc21 (stereo unspecified)	n	n	n	n	n
CCOC(=O)c1cc(NC(=O)N(C(C)C)C2CCCCC2)c(C)nc1C	n	n	n	n	n
Cc1ccc(S(=O)(=O)N(C)CC(=O)N(C)Cc2cccs2)cc1	n	n	n	n	n
CCC1CCCCN1c1nc(-c2cccc(OC)c2O)nc2ccccc12 (stereo unspecified)	n	n	n	16896	n
O=C(CNC(=O)c1sc2ccccc2c1Cl)NCc1ccccc1	n	n	n	n	n
CC(C)NC(=O)C1Cc2c(-c3ccc4c(c3)OCO4)ccnc2O1 (stereo unspecified)	n	n	n	n	x
COc1ccc(NC(=O)CSc2nnc(-c3ccccc3C)n2N)cc1OC	u	n	n	22260	n
CCNc1nc(NC(C)C)nc(OCCNS(=O)(=O)c2cc(C)ccc2C)n1	n	n	n	n	n
CCOCCCNc1nc2c(C)cccn2c(=O)c1/C=C1\SC(=S)N(C(C)CC)C1=O (stereo unspecified)	x	x	x	x	602.9
c1ccc(CN2CCc3[nH]c4ccccc4c3C2)cc1	n	n	n	n	n
CCOC(=O)Cn1c(=NC(=O)c2ccc([N+](=O)[O-])s2)sc2ccccc21	n	n	n	n	276.1
Cc1nn(C)c(Cl)c1NC(=O)OCc1ccc(Cl)cc1Cl	u	n	n	23382	n
COCCOC(=O)C1=C(C)NC(=O)NC1c1cn(-c2ccccc2)nc1-c1cccs1 (stereo unspecified)	n	n	n	n	n
CC(C)(C)OC(=O)N1CCC(C(=O)N2CCC[C@H]2C(=O)O)CC1	n	n	n	20337	n
CC1=C(C(=O)N2CCOCC2)CC(CC(=O)NCC2CCCCC2)C(=O)N1Cc1ccc(C(C)(C)C)cc1 (stereo unspecified)	n	n	n	n	x
CCOC(=O)CSC1=C(C#N)C(c2ccccc2Cl)C(C(=O)OC)C(=O)N1 (stereo unspecified)	n	n	n	20786	n
O=C(c1ccc2ccccc2c1)N1CCN(c2ccccc2)CC1	u	n	n	19676	n
COc1ccc(CN2C(=O)C(CC(=O)NCCN3CCOCC3)CC(C(=O)N3CCOCC3)=C2C)cc1 (stereo unspecified)	n	n	n	n	n
COc1ccc(C2C(C#N)=C(N)N(c3cccnc3)C3=C2C(=O)CCC3)cc1Cn1cc([N+](=O)[O-])cn1 (stereo unspecified)	n	n	n	n	63.8
CCOC(=O)[C@]12CCC=C1N(Cc1ccc3c(c1)OCO3)C(=O)[C@H](CC(=O)NCc1cccc(C(F)(F)F)c1)C2	n	n	n	n	x
CCOC(=O)c1csc(NC(=O)CCS(=O)(=O)c2ccc(Cl)cc2)n1	n	n	n	n	n
CC/C(C)=N/NS(=O)(=O)c1ccc(C)c([N+](=O)[O-])c1	n	n	n	n	122
CCOc1ccc(NC(=O)CSc2nnc(C34CC5CC(CC(C5)C3)C4)n2C)cc1	n	n	n	17197	n
SMILES	BoNT A protease	BoNT F protease	Anthrax LF inh2	Autofluor counter	MazEF act
COc1ccc(NC(=O)CSc2nnc(-c3ccccc3C)n2N)cc1	n	n	n	22454	n
COc1ccc(OC)c(C(=O)c2nc3c(n2O)CCCCC3)c1	n	n	n	23230	n
CCOc1ccccc1-c1ccc2nccn2c1	n	n	n	n	x
O=C(O)c1ccccc1OCCOCCOc1ccccc1C(=O)O	n	n	n	23112	n
C=CCSc1nc(O)c(CC)c(=O)n1C(C)CC (stereo unspecified)	u	n	n	24804	n
N/C(=N\OC(=O)Cc1ccc(-c2ccccc2)cc1)c1cccnc1	n	n	n	n	n
CC(=O)Nc1cccc(NC(=O)CSc2nc(C)c(C)c(C)c2C#N)c1	u	n	n	21241	n
CCOC(=O)C1=C(C)NC(C)=C(C(=O)OCC)C1c1cccc([N+](=O)[O-])c1	n	n	n	n	n
CCOC(=O)CSc1nnc(CSc2nc3sc4c(c3c(=O)[nH]2)CCC4)n1C	n	n	n	n	n
c1ccc(COc2cccc(CN3CCCCC3)c2)cc1	n	n	n	n	n
Fc1cccc(-c2cncc(N3CCN(CCN4CCCC4)CC3)n2)c1	n	n	n	n	x
CCOC(=O)N1CCC(NC(=O)CSCc2nc(-c3ccc(OC)c(OC)c3)oc2C)CC1	u	n	n	20515	n
O=C(N1CCOCC1)C(F)(F)C(F)(F)C(F)(F)C(F)(F)C(=O)N1CCOCC1	u	n	n	20612	n
